The target in assay [1] is ATP-dependent translocase ABCB1 (Homo sapiens) (UniProt P08183). Description: P-glycoprotein substrate transport blockade – cell-based (AID 377; in the data active means fluorescence slope change above about 50%). To be noted: MDR1-expressing cells, fluorescent substrate accumulation slope; active compounds read high; concentration not given here.
The nature of assay [2]: compounds altering viability of human ES cells (AID 493140).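 Further: cells exposed to compounds for four days before counting.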 To be noted: human embryonic stem cell survival screen; active compounds read high.

One compound from PubChem BioAssay can be followed below.

Results filed as inconclusive are left out. The source made the active and inactive calls. Unless noted, how the calls were made is not given here.

Chain of ATP-dependent translocase ABCB1 (Homo sapiens) (P08183 whole entry, looked up): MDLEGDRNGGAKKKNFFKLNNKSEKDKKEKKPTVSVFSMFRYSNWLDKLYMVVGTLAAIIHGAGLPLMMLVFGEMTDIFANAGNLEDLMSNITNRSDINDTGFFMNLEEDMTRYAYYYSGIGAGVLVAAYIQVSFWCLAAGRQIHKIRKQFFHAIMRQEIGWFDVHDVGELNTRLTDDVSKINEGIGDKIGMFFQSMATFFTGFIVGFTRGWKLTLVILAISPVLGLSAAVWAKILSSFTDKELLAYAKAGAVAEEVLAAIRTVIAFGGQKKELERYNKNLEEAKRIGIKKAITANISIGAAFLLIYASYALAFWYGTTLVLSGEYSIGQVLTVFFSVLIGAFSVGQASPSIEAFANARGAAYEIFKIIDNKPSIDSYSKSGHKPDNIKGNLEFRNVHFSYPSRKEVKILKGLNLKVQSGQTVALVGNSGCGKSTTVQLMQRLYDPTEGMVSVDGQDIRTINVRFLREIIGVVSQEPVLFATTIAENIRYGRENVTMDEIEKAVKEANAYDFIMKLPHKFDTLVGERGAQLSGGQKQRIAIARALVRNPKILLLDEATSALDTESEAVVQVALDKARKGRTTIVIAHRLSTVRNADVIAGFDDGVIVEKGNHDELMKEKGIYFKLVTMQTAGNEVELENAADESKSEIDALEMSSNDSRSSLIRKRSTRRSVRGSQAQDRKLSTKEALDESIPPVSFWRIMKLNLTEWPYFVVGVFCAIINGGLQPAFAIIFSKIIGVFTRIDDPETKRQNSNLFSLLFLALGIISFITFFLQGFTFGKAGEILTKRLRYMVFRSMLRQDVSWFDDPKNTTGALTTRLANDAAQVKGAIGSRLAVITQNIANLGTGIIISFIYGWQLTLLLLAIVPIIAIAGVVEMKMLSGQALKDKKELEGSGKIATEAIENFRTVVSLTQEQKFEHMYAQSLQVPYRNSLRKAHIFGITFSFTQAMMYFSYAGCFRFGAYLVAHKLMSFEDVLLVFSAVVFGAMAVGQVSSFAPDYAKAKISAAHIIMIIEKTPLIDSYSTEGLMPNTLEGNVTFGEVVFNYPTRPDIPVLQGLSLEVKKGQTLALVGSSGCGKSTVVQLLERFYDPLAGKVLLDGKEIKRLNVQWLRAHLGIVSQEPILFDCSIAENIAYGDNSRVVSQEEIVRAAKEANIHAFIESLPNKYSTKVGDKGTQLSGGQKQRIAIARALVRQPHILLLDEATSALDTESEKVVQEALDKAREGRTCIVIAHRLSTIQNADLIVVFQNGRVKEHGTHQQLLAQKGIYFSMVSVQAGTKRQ

As to `C[C@H]1NC(=O)NC1=O`, the fluorescence slope change in assay [1] is 1.4% (inactive). For the same compound, the survival in assay [2] is 3.67 (inactive).
